Screening results as filed in PubChem BioAssay.
CYP2C19 act = activators of human cytochrome P450 2C19 | 96,000 tested, under 10 active | recombinant CYP2C19, luciferin-H EGE luminescence; stronger effect = higher value; 0 = fully inhibited enzyme, 1 = untreated enzyme | activation factor at 5 µM | AID 1025 | P33261;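 active = activation factor of at least 2 at 5 µM in the primary screen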;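 also: 0 = wells with 2.5 mM tranylcypromine and 1 = vehicle-only wells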
Target sequence (P33261 whole entry, looked up): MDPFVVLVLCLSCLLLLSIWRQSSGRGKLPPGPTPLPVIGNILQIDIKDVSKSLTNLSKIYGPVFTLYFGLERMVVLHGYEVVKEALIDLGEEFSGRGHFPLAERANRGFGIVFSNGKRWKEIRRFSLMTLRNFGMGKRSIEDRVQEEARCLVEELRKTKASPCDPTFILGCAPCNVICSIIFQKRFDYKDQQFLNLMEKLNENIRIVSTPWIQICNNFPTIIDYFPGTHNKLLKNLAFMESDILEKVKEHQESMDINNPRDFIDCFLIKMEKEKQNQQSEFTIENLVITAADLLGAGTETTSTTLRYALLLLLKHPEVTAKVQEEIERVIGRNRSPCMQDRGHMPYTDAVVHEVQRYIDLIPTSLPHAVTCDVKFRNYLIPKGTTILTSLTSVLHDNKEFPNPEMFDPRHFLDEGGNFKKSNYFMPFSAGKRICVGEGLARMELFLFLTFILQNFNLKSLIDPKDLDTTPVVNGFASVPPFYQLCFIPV
CYP2C19 inh = inhibitors of human CYP2C19; CYP2C19 Supersomes, luciferin-H EGE luminescence, 30 min; inhibition, % at 5 µM; hit rate 21% among 96,000; AID 778;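 active = CYP2C19 inhibition above a set limit at 5 µM in the primary screen, cut at about 50% in these data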;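 also: plate controls were negative control wells for no effect and 2.5 mM tranylcypromine positive control for full effect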
CYP2C9 act = CYP2C9 (human) activation; P11712; recombinant CYP2C9, luciferin-H conversion, luminescence; stronger effect = higher value; factor 1 = untreated enzyme, 0 = blocked; activation factor at 5 µM; hit rate 1.4% among 96,000;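 active = activation factor of 2 or more for CYP2C9 at a 5 µM dose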;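 also: 0 = sulfaphenazole-blocked wells and 1 = vehicle-only wells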
CYP2C9 inh = inhibitors of human CYP2C9; CYP2C9 Supersomes, luciferin-H conversion, luminescence; AID 777; inhibition, % at 5 µM; hit rate 20% among 96,000;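 active = blocking of liver enzyme CYP2C9 beyond about 50% at 5 µM, limit read from the data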
The depositor's hits bear a star. In the library only some 31% were active in any assay of this set; here they are far more common.

SMILES	CYP2C19 act	CYP2C19 inh	CYP2C9 act	CYP2C9 inh
Cc1nc(N2CCN(Cc3nc4ccccc4[nH]3)CC2)c2oc3ccccc3c2n1	0.2	83.7*	0.1	92.4*
Cc1ccc(-n2nc(C)c(NS(=O)(=O)c3ccccc3)c2C)cc1C	0.6	41.9	0	96.4*
CCOC(=O)c1nnn(CC(=O)Nc2cc(Cl)ccc2C)c1C(=O)OCC	0.7	28.2	0.5	48.4
COc1ccc(CC(=O)Nc2cc(C)on2)cc1OC	0.9	13.0	0.9	10.0
CC(=O)Nc1ccc(S(=O)(=O)Nc2cccc(C(=O)NC(C)(C)C)c2)cc1	0.9	8.4	0.7	34.6
CCn1c(SCC(=O)Nc2nccs2)nnc1-c1ccccc1	0.1	92.1*	0.5	51.7*
Cn1cc(-c2nnnn2-c2ccccc2)c(=O)c2ccccc21	0.9	9.3	1.2	-16.4
CCOc1ccc(CNC(=O)C(CC)n2nc(C)n3c(cc4occc43)c2=O)cc1OC (stereo not given)	0.8	19.7	0.3	74.9*
O=c1c2[nH]c3ccc(F)cc3c2ncn1CCCn1ccnc1	0.4	63.7*	0.2	79.7*
O=S(=O)(c1ccc(Cl)cc1)N1CCC(N2CCOCC2)CC1	0.7	32.0	1.1	-10.8
CN1CCN(c2ccccc2NC(=O)c2cccc(OCc3ccccc3)c2)CC1	0.5	49.9	0.5	51.8*
COc1ccc(Cn2nnnc2C(c2ccc(F)cc2)N2CCN(C3CCCC3)CC2)cc1 (stereo not given)	0.1	88.2*	0.6	35.9
O=S1(=O)CCN(Cc2ccc(Cl)c(Cl)c2)CC1	0.5	54.2*	1	1.7
CCCCn1nc2cc(C(=O)NCC34CC5CC(CC(C5)C3)C4)ccc2c1OCC	0.7	25.5	0.3	71.2*
CC1Cc2ccccc2N1S(=O)(=O)c1cccs1 (stereo not given)	0.2	80.9*	1	3.6
CC(C/C=N/NC(=O)COc1cc(Cl)ccc1Cl)c1ccccc1 (stereo not given)	0.3	70.0*	0.9	11.4
O=C(c1cnc2ccccn2c1=O)N1CCc2ccccc21	1	3.5	1.4	-35.1
CCOc1cc(CNCCc2ccc(S(N)(=O)=O)cc2)ccc1OCc1ccc(Cl)cc1	0.5	53.5*	0.6	35.1
C=CCOc1ccc(C2NC(=O)NC(C)=C2C(=O)OC)cc1 (stereo not given)	0.6	44.0	0.6	39.3
O=C(Nc1nnc(C2CCCCC2)s1)c1ccco1	1.1	-14.2	0.9	6.1
COc1ccnc(NCc2ccc(Cl)cc2)c1C#N	0	99.8*	0.7	30.4
CCN1CCN(c2ncc(C(=O)Nc3ccccc3C(=O)OC)c3ccccc23)CC1	0.9	9.9	0.4	55.7*
CCOC(=O)C1=C(O)/C(=C\c2ccc(CNC(=O)C(=O)Nc3ccccc3)o2)N=C1C	0.8	19.5	0.5	48.9
O=C(CSc1nnc(-c2ccco2)o1)NC1CCCCC1	0.4	55.3*	0.9	10.1
COc1ccc(S(=O)(=O)N2CCCN(CCC(=O)Nc3cccc(C(F)(F)F)c3)CC2)cc1	0.5	49.0	1.1	-6.5
SMILES	CYP2C19 act	CYP2C19 inh	CYP2C9 act	CYP2C9 inh
CC(C)c1ccc(Oc2cccc(C(=O)/C(C#N)=C/N(C)C)c2)cc1	0	97.6*	0.1	85.2*
CCCNC(=O)NC(C(=O)OC)C12CC3CC(CC(C3)C1)C2 (stereo not given)	0.3	69.0*	0.6	39.6
Cc1ccc2nc(N3CCN(S(=O)(=O)c4ccc5c(c4)OCCO5)CC3)c(C#N)cc2c1	0.3	70.2*	0.5	50.0*
CCc1nc(SCc2cccnc2)[nH]c(=O)c1C	0.6	41.8	0.2	82.0*
CC(=O)C1C(c2ccccc2OC(F)F)NC(=O)NC1(O)C(F)(F)F (stereo not given)	1	0.9	0.9	14.3
COc1ccc(CNCCSc2nnnn2C)cc1OC	0.9	12.5	1.3	-25.6
COc1ccc(S(=O)(=O)N2CCCC(C(=O)N3CCCCCC3)C2)cc1 (stereo not given)	0.2	79.6*	1.3	-32.2
CCOC(=O)C(Cc1ccccc1)C(=O)Nc1nccs1 (stereo not given)	0.8	24.6	0.6	35.6
CCS(=O)(=O)Nc1cccc(-c2nc3cccnc3s2)c1C	0.8	24.9	0.7	32.5
Cc1[nH]nc2c1C(c1ccccn1)N(c1ccc(Br)cc1)C2=O (stereo not given)	1	1.0	1.2	-18.5
COc1ccccc1C(=O)N1CCCC(c2nc(-c3cc(OC)c(OC)c(OC)c3)no2)C1 (stereo not given)	0.4	59.2*	0.6	44.7
CCC(c1nnnn1CCc1ccccc1)N1CCN(C(=O)c2ccco2)CC1 (stereo not given)	0.9	6.1	0.9	12.0
Cc1cc(C)n(CCOc2ccc(Cl)cc2Cl)n1	0	96.8*	1.1	-7.3
Cc1ccc(/C=c2/sc3nnc(-c4ccccc4Cl)n3c2=O)o1	0.4	64.7*	0.3	67.8*
CN(Cc1cnn(C)c1)C(=O)c1sc2cccc(Cl)c2c1Cl	1.4	-35.2	1	-3.9
N=c1c2c(-c3ccccc3)c(-c3ccccc3)n(Cc3ccco3)c2ncn1Cc1ccco1	0.3	66.0*	0.2	83.0*
N#CCC(=N)N1CCN(c2ccccc2Cl)CC1	0.7	30.3	0.7	27.1
CC1(C)C(=O)OC(c2cccs2)C2(CCCCC2)C1=O (stereo not given)	0.7	29.0	0.9	12.8
CCOC(=O)C1=C(N)OC2=C(C(=O)CCC2)C1c1cccs1 (stereo not given)	0.1	88.2*	0.2	80.2*
O=C(O)[C@H](CO)Nc1ncnc2sc3c(c12)CCC3	0.9	10.9	1.2	-15.7
COc1ccc(CCNC(=O)CN(C)S(=O)(=O)c2cccs2)cc1OC	0.7	31.3	0.9	5.4
O=C(CSc1nnc(-c2ccco2)n1Cc1ccco1)N1CCOCC1	1	0.6	1	0.6
CC(C)(C)Nc1nc(NN)nc(NC(C)(C)C)n1	1	4.9	0.8	17.2
COc1ccc(C(=O)Cn2nnc(-c3cccs3)n2)cc1	0.6	37.5	1	-2.0
Cc1ccc(Cl)cc1N1CCN(Cc2nc3ccsc3c(=O)[nH]2)CC1	0.3	70.3*	0.8	22.5
SMILES	CYP2C19 act	CYP2C19 inh	CYP2C9 act	CYP2C9 inh
C=CCSC1=C(C#N)C(c2ccc(C(C)C)cc2)CC(=O)N1 (stereo not given)	0.3	73.7*	0.2	81.5*
Cc1cccc(/C=C2/S/C(=N/N=C3\CC4CCC3(C)C4(C)C)NC2=O)c1 (stereo not given)	1.1	-12.6	0.8	17.2
CC(C)Cn1cc(C(=O)N2CCN(c3ccccn3)CC2)c2c3ccccc3n(C)c2c1=O	0.7	32.3	0.2	78.3*
O=C(CCN1C(=O)c2ccccc2C1=O)Nc1ccc(F)cc1	0.6	37.7	1	0.3
O=C(Nc1ccn(-c2ccccc2)n1)c1ccc(S(=O)(=O)N2CCCCCC2)cc1	0.5	52.7*	0.5	46.5
Cc1cccc(S(=O)(=O)C(C#N)c2nc3ccccc3nc2N2CC(C)OC(C)C2)c1 (stereo not given)	0.9	10.9	0.6	43.1
CN(C)c1ccc(C(c2nnnn2C(C)(C)C)N2CCc3ccccc3C2)cc1 (stereo not given)	0.4	58.4*	0.9	13.4
NC(=O)c1c(NC(NC(=O)c2ccco2)C(=O)c2ccc(Cl)cc2)sc2c1CCCC2 (stereo not given)	1	-1.0	0.6	43.3
O=Cc1nc(-c2ccccc2Cl)n2ccccc12	0.7	34.9	2.2*	-120.5
